Drawing on PubChem BioAssay (NCI), this text covers growth for 40 compounds.

Compounds without any hit were thinned out: in the full panel of roughly 83,000, 20% have a hit.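 Cells were grown in 96-well plates and exposed to the test compound at a single concentration for 48 hours; results are reported as percent growth, with values below 10 considered active.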 A number with no mark means an inactive call. Activity calls are given as the source filed them.

In the experiment the test system is HL-60(TB) leukemia. Briefly: NCI-60 one-dose screen, 48 h (100 = growth as untreated, 0 = no growth, -100 = all killed). As to conditions: 10 µM unless noted.
Regarding `CCCCOc1nc2ccc(Cl)cc2cc1/C=C/C(=O)/C=C/c1ccc(Cl)cc1`, the growth was 61.2%.

In the case of `COC(=O)c1c2c(c(C)[n+]([O-])c1C)C(=O)C=C(NCc1ccc(F)c(Cl)c1)C2=O`, the growth was -28.9% (active).

As for `CCCCn1c(Cc2ccc(OC)cc2)nc2cc(OC)c(OC)cc2c1=O`, the growth was 79.3%.

Take `Cc1cccc(C)c1N1C(c2ccccc2)=NNC12C=CC(=O)c1c(O)cccc12` (stereo not given): the growth is 61.2%.

As to `Cc1nc(S(=O)(=O)c2ccccc2)c(S(=O)(=O)Cc2ccc([N+](=O)[O-])cc2)o1`, the growth is 89.9%.

Regarding `C=C1C(=O)O[C@H]2[C@H]1CC/C(Cn1cc(-c3cc(C)c(C)cc3C)nn1)=C\CC[C@@]1(C)O[C@@H]21`, the growth is -9.09% (active).

Take `Cc1c(C)n(CC(O)CNC2CCCCC2C)c2ccccc12` (stereo not given): the growth is -13.8% (active).

As to `O=S(=O)(NCCNc1nccc(-c2c(-c3cccc(O)c3)nc3occn23)n1)c1ccc(Cl)cc1`, the growth was 76.4%.

`Cn1cc(-c2nc(-c3c[nH]c4c(Cl)nccc34)cs2)c2ccccc21`: the growth is 83.3%.

Consider `CCN1C(=O)N(CC)C2Nn3c(s/c(=C4\C(=O)Nc5ccccc54)c3=O)=NC21` (stereo not given), for which the growth was 27.8%.

Consider `CN(CCOc1ccc(CC2SC(=O)NC2=O)cc1)c1ccccn1` (stereo not given), for which the growth is 128%.

Consider `O=C1CSC(c2c(Cl)cccc2Cl)N1c1nc(Cl)cc(=O)[nH]1` (stereo not given), for which the growth was 161%.

As to `CC1(C)N=C(N)N=C(N)N1c1cc(Cl)ccc1Cl`, the growth was 53.7%.

As to `CCCCCCCCCCC(CN(CC)CC)C(O)c1ccccc1` (stereo not given), the growth was 44.7%.

As to `C[C@H]1[C@H](C)CC[C@]2(C(=O)OCCOCCOCC[P+](c3ccccc3)(c3ccccc3)c3ccccc3)CC[C@]3(C)C(=CC[C@@H]4[C@@]5(C)CC[C@H](OC(=O)C(Cl)Cl)C(C)(C)[C@@H]5CC[C@]43C)[C@H]12`, the growth is -48.3% (active).

For the compound `O=C(NCCCCCCNC(=O)OCc1ccc2c(Cl)cc(Cl)c(O)c2n1)OCc1ccc2c(Cl)cc(Cl)c(O)c2n1`, the growth is -46.2% (active).

Regarding `O=c1[nH]c2cc(O)ccc2n2cc3c(F)cccc3c12`, the growth is 25.5%.

Regarding `O=C1/C(=C/c2cccc(Br)c2)COc2ccc(O)cc21`, the growth was -16.7% (active).

Consider `NCCCCCCNc1cc(-c2cccc(OC(F)(F)F)c2)nc2ccc(N3CCCC3)cc12`, for which the growth is -60.2% (active).

With `S=c1sc2c(Cl)nc(-c3cccnc3)nc2n1-c1ccccc1`, the growth was -52.5% (active).

For `CCCCOC(OCCCC)c1ccccc1`, the growth is 96.7%.

Consider `O=C(NCCNC(=O)c1ccc(F)cc1)Nc1ccc(-n2cc(-c3ccncc3)c(-c3ccc(Cl)c(O)c3)n2)cc1`, for which the growth is -14.1% (active).

`O=C(N=Nc1c(Cl)c(O)c2ccccc2c1O)C(=O)Nc1cccc(C(F)(F)F)c1`: the growth is 6.33% (active).

As for `COc1cc(C2C(C#N)=C(c3c[nH]c4ccccc34)Nc3nc(N)[nH]c(=O)c32)cc(OC)c1OC` (stereo not given), the growth is 42.1%.

On to `COC(=O)[C@]12CC[C@@H](C)[C@H](C)[C@@H]1C1=CC[C@@H]3[C@@]4(C)C[C@@H](OC(=O)c5ccco5)[C@H](O)[C@@](C)(CO)[C@@H]4[C@H](O)C[C@@]3(C)[C@]1(C)CC2`, for which the growth is -79.6% (active).

For the compound `COc1cccc(-c2nn(-c3ccccc3)cc2-c2ccnc(NCCCNS(=O)(=O)c3ccc(Cl)cc3)c2)c1`, the growth is 40%.

As to `COc1cc2oc(-c3cccc(C(=O)Nc4ccc(Cl)cc4)c3)cc(=O)c2c(O)c1OC`, the growth was 85.6%.

In the case of `Nc1ccc(CC[C@H]2CCC/C=C/[C@@H]3C[C@H](O)C[C@H]3[C@H](O)/C=C/C(=O)O2)cc1`, the growth is -8.51% (active).

`COc1ccc(NC(=O)/N=c2\oc3c(OC)cccc3cc2-c2cc3ccccc3[nH]2)cc1`: the growth is 142%.

As for `CCCCCCn1c(-c2ccc(C(=O)O/N=C(\N)c3ccc4ccccc4c3)cc2)nc(-c2ccccc2)c1-c1ccccc1`, the growth is 2.97% (active).

Take `Cc1ccc(/C(CS(=O)(=O)c2ccc(C)cc2)=N\O)cc1`: the growth is 99%.

Regarding `O=C(Nc1ccc(F)cc1)Nc1ccccc1CNc1nc(Nc2ccc(OCCN3CCCC3)cc2)ncc1Cl`, the growth was -39.6% (active).

With `COc1cc(-c2nn(-c3cccc(NC(=O)Nc4cccc(C(F)(F)F)c4)c3)cc2-c2ccncc2)ccc1Cl`, the growth was -18.7% (active).

As for `Cc1c2c[n+](C(C)C)ccc2c(C)c2c1[nH]c1ccccc12`, the growth is 14.4%.

In the case of `C=C1C(=O)O[C@H]2[C@H]1CC/C(COC(=O)/C=C\C(=O)NCc1ccc(Cn3c(=O)sn(CCCCl)c3=O)cc1)=C\CC[C@@]1(C)O[C@@H]21`, the growth is 10.8%.

Consider `COc1cc(/C=C/C(=O)c2c(C)oc3nc[nH]c(=O)c23)cc(OC)c1OC`, for which the growth is 65.9%.

As to `N#C/C(=C\c1c(-c2ccccc2)[nH]c2ccccc12)C(=O)c1ccccc1`, the growth was 2.79% (active).

In the case of `O=[N+]([O-])c1cccc(N=Cc2ccc3c(c2)OCO3)c1`, the growth is 98.5%.

On to `CN1CCN(Cc2ccc(NC(=O)c3[nH]ncc3Nc3ncnc4sc5c(c34)CCCC5)cc2)CC1`, for which the growth was -67.4% (active).

Regarding `O=C1/C=C/[C@@H](O)[C@@H]2C[C@@H](O)C[C@H]2/C=C/CCC[C@@H](O)CCO1`, the growth was 123%.
